According to PubChem BioAssay (Tox21):
Results filed as inconclusive are left out. Active and inactive are the calls of the source. Calls come from the whole dose curve; as a rule, active = well fitted inhibition curve with a large enough effect in the signal ratio in the repeat runs (not every such curve was filed as active); inconclusive = weak or mixed curves, or effect the other way; inactive = no such curve, though single readings can be large or run the other way; the % refers to the signal ratio.

Target: Glucocorticoid receptor (Homo sapiens) (UniProt P04150)
Test: qHTS assay to identify small molecule antagonists of the glucocorticoid receptor (GR) signaling pathway (AID 720692)
Settings: GR-bla HeLa, beta-lactamase FRET ratio, dexamethasone-stimulated, 18 h; series mostly up to 58.5 µM
In short: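 Quantitative HTS in antagonist format: HeLa cells expressing endogenous GR and a stably integrated GRE-bla reporter, stimulated with 5 nM dexamethasone (final) alongside test compounds for 18 h.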

Sequence of Glucocorticoid receptor (Homo sapiens) (P04150 whole entry, looked up): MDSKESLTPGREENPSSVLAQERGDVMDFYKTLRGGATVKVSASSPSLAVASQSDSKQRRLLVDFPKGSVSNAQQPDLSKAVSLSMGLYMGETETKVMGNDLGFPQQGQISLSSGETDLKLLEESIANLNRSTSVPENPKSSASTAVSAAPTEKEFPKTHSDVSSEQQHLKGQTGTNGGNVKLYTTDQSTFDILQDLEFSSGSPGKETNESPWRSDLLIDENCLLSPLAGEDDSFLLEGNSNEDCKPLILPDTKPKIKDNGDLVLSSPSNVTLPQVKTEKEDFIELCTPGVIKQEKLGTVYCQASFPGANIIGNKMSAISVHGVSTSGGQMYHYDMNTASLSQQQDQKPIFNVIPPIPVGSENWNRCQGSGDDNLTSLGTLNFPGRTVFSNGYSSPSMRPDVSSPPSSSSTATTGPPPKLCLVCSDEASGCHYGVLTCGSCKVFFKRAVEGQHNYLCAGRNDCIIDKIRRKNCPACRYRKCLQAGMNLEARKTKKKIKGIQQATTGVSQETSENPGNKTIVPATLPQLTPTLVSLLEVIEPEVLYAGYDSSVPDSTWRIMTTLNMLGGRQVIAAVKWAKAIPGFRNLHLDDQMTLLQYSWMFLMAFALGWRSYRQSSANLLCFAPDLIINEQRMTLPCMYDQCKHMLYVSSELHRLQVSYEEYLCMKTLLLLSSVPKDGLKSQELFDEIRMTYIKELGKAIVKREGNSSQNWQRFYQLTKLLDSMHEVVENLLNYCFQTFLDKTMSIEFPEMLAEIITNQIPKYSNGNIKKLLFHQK

Question: For `CCCCCCOC(=O)CC`, which outcome is on record?
Answer: inactive

Question: With `O=C(O)c1cc(Cl)cc([N+](=O)[O-])c1Cl` as the compound, how does the outcome read?
Answer: inactive

Question: `COc1ccc(-c2cc(=O)c3c(O)cc(O[C@@H]4O[C@H](CO[C@@H]5O[C@@H](C)[C@H](O)[C@@H](O)[C@H]5O)[C@@H](O)[C@H](O)[C@H]4O)cc3o2)cc1O` was tested. Which outcome did it give?
Answer: inactive

Question: With `CC(C)NCC(O)COc1ccc(COCCOC(C)C)cc1` (stereo not drawn) as the compound, how does the outcome read?
Answer: inactive

Question: How did the outcome turn out when `C=C(C)C(=O)OCCNC(C)(C)C` was run?
Answer: inactive

Question: For `C=COCCOCCOCCOC=C`, which outcome is on record?
Answer: inactive

Question: Which outcome does the source give for `FC(F)(F)c1ccccc1-n1ccnc1` here?
Answer: inactive

Question: How did the outcome turn out when `C=Cc1ccccn1` was run?
Answer: inactive

Question: How did the outcome turn out when `CCO[Si](CCCS)(OCC)OCC` was run?
Answer: inactive

Question: For `CC(C)(C)NC(N)=O`, which outcome is on record?
Answer: inactive

Question: Which outcome does the source give for `COCCOCCOCCOCCOCCO` here?
Answer: inactive

Question: With `O=C1O[C@@H]2[C@@H](O)[C@H](O)O[C@@H]2[C@H]1O` as the compound, how does the outcome read?
Answer: inactive

Question: For `CC(=O)Nc1ccc(S(=O)(=O)Nc2ccc([N+](=O)[O-])cc2)cc1`, which outcome is on record?
Answer: inactive
